Assay results taken from PubChem BioAssay (NCI).
The panel holds about 83,000 compounds, 20% with a hit somewhere; the sample as a whole holds those more often.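 Results are percent growth after 48 hours of single-concentration exposure. 100 means growth as in untreated cells, lower positive values show inhibition; negative values down to -100 show cell death.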 Values without a mark were called inactive. Activity calls are given as the source filed them. How the source made its calls: active means growth percent below 10; inactive means the rest.

Experiments:
Experiment in all cases: NCI-60 one-dose screen, 48 h (100 = growth as untreated, 0 = no growth, -100 = all killed)
Details in all cases: 10 µM unless noted
NCI-H23 lung = tested on: NCI-H23 lung
NCI-H226 lung = tested on: NCI-H226 lung
NCI-H322M lung = tested on: NCI-H322M lung
HOP-62 NSCLC = tested on: HOP-62 NSCLC
NCI-H460 lung = tested on: NCI-H460 lung
HOP-92 NSCLC = tested on: HOP-92 NSCLC
NCI-H522 lung = tested on: NCI-H522 lung
A549/ATCC NSCLC = tested on: A549/ATCC NSCLC
786-0 renal = tested on: 786-0 renal
COLO 205 colon = tested on: COLO 205 colon
DU-145 prostate = tested on: DU-145 prostate
MALME-3M melanoma = tested on: MALME-3M melanoma
MDA-MB-231 breast = tested on: MDA-MB-231 breast
RXF 393 renal = tested on: RXF 393 renal
SF-268 CNS = tested on: SF-268 CNS
SF-295 CNS = tested on: SF-295 CNS
SF-539 CNS = tested on: SF-539 CNS
UACC-257 melanoma = tested on: UACC-257 melanoma
M14 melanoma = tested on: M14 melanoma
K-562 leukemia = tested on: K-562 leukemia

SMILES	growth (NCI-H23 lung)	growth (NCI-H226 lung)	growth (NCI-H322M lung)	growth (HOP-62 NSCLC)	growth (NCI-H460 lung)	growth (HOP-92 NSCLC)	growth (NCI-H522 lung)	growth (A549/ATCC NSCLC)	growth (786-0 renal)	growth (COLO 205 colon)	growth (DU-145 prostate)	growth (MALME-3M melanoma)	growth (MDA-MB-231 breast)	growth (RXF 393 renal)	growth (SF-268 CNS)	growth (SF-295 CNS)	growth (SF-539 CNS)	growth (UACC-257 melanoma)	growth (M14 melanoma)	growth (K-562 leukemia) [%]
O=C(O)c1cn(C2CC2)c2cc(N3CCN(C(=O)CSc4nc(NS(=O)(=O)c5ccccc5)cc(=O)[nH]4)CC3)c(F)cc2c1=O	94.3%	96.2%	92.5%	116%	96.2%	106%	95.6%	110%	111%	109%	101%	82.4%	100%	112%	93.7%	104%	98.1%	95%	83.7%	–
OCc1cnccc1NC12CC3CC(CC(C3)C1)C2	102%	95.4%	103%	101%	100%	86.2%	86.1%	96%	101%	91.1%	104%	99.4%	97.6%	99.9%	98.3%	102%	108%	90%	100%	–
COc1ccc(-c2cc3ccc(N(C)C)cc3nc2N)c(F)c1	19%	48.2%	66.9%	40.3%	31.9%	19%	31%	40.8%	48.3%	12.2%	56.1%	25.3%	48.5%	32.4%	56.5%	25.4%	49.1%	23.3%	-60.5% (active)	–
O=C(Cn1c2ccccc2c2ccncc21)N/N=C/c1c[nH]c2ccccc12	48.3%	73.3%	72.8%	55.5%	1.47% (active)	61.2%	58.8%	25.2%	44%	88.2%	53.5%	43.7%	19.6%	49.2%	71.4%	87.5%	86.4%	88.3%	68.2%	–
CC1(C)N=C(N)N=C(N)N1c1ccc(OCC(=O)Nc2ccccc2)c(Cl)c1	24%	99.7%	40.2%	-3.64% (active)	15.3%	13.4%	-7.05% (active)	11.2%	–	82.9%	39.1%	55.1%	68.9%	–	28%	23.5%	23.8%	-3.5% (active)	25.7%	18.5
C=C1C(=O)O[C@H]2[C@H]1CC/C(COC(=O)c1ccccc1)=C\CC[C@@]1(C)O[C@@H]21	45%	-37.2% (active)	59.3%	36.6%	38%	-41.9% (active)	-77.7% (active)	23.3%	-59.2% (active)	-64.7% (active)	6.11% (active)	-65% (active)	-37.1% (active)	-84% (active)	41%	60.8%	-65.5% (active)	30%	-31.9% (active)	–
CCn1c(SCC(=O)c2ccc(Br)cc2)nnc1-c1cc2c([nH]c3ccccc32)c(-c2cccc(O)c2)n1	85.2%	94.4%	79.2%	67.6%	68.1%	95.2%	49.2%	41%	32.9%	108%	85.3%	64.6%	75.4%	1.81% (active)	72.5%	41.1%	60.9%	83.8%	72.2%	–
O=C(Nc1ccc(Cl)c(Cl)c1)Nc1ccc(Cl)c([N+](=O)[O-])c1	-14.4% (active)	1.2% (active)	6.27% (active)	-3.52% (active)	1.62% (active)	-23.2% (active)	-12.7% (active)	4.45% (active)	7.48% (active)	-80% (active)	18%	-12.3% (active)	-62.6% (active)	-11.8% (active)	14.1%	-26.6% (active)	8.74% (active)	-8.5% (active)	0.455% (active)	–
Nc1n[nH]c2cccc(C#Cc3cccc(NC(=O)c4cccc(C(F)(F)F)c4)c3)c12	39.5%	44%	46.5%	28.3%	40.3%	-4.2% (active)	41.2%	43.4%	23.1%	16.5%	48.5%	-0.658% (active)	9.5% (active)	-13.7% (active)	32.7%	50.3%	-19.9% (active)	50.3%	10.4%	–
C=C1C(=O)O[C@H]2[C@H]1CC/C(COC(=O)c1cc(OC)c(OC)c(OC)c1)=C\CC[C@@]1(C)O[C@@H]21	8.29% (active)	-12.1% (active)	52.9%	22%	16.1%	-59.5% (active)	-88.4% (active)	24.7%	-90.9% (active)	-73.4% (active)	-23.8% (active)	-57.7% (active)	-39% (active)	-87.8% (active)	16.5%	51%	-48.3% (active)	-41.3% (active)	-36.7% (active)	–
Cc1ccn2cc(Cc3cc(=O)oc4c3ccc3ccccc34)c(=O)nc2c1	96.6%	96.6%	101%	91.7%	106%	98.8%	75.1%	89.9%	95.5%	102%	110%	99.8%	97.6%	106%	94.8%	96.1%	93.7%	86.3%	96.8%	–
CCn1cc(/C=C2\Oc3cc(OCC#N)ccc3C2=O)c2cc(OC)ccc21	41.6%	86.4%	49.3%	36.6%	8.51% (active)	71.2%	56.7%	41.1%	38.3%	8.22% (active)	20.4%	93.4%	45.2%	-11.3% (active)	55.9%	16.7%	3.56% (active)	65.1%	22.8%	–
O=C(CNc1cccnc1)Nc1ccc(C(=O)/C=C/c2ccc(Cl)cc2)cc1	91.7%	86.4%	95.9%	107%	93.5%	90.7%	89.4%	88.3%	105%	106%	103%	89.3%	77%	98.8%	91.4%	93.9%	99.6%	105%	88.4%	–
FC(F)(F)c1cn(CC2CNC2)c2ncnc(Cl)c12	104%	102%	111%	102%	105%	114%	89.7%	94.3%	107%	106%	108%	122%	100%	112%	99.2%	100%	109%	85.6%	109%	–
CC(=O)c1cc2c(c(O)c1C)C(=O)C(=O)c1c(O)cccc1-2	-15.3% (active)	-69.7% (active)	-83.6% (active)	-78.5% (active)	-57.6% (active)	-43.9% (active)	-62.4% (active)	-66.8% (active)	-78.6% (active)	-75.4% (active)	-94.8% (active)	-83.1% (active)	-79.3% (active)	-90.2% (active)	-45.8% (active)	-82.5% (active)	-98.3% (active)	-95.7% (active)	-87.7% (active)	–
Nc1nc(Nc2ccc(OCc3cccc(F)c3)cc2)c2c(n1)[nH]c1ccc(O)cc12	6.71% (active)	-56.2% (active)	3.43% (active)	-17% (active)	-49.2% (active)	-31.3% (active)	-76.2% (active)	-27.1% (active)	-96.6% (active)	-77.5% (active)	10.4%	-69.5% (active)	-67.9% (active)	-76% (active)	-14.7% (active)	-69.2% (active)	-84% (active)	-31.2% (active)	-83% (active)	–
